L major viab: reduces viability of Leishmania major promastigotes. resazurin fluorescence viability. inhibition, % at 10 µM. 9% of 200,000 active; in the data active means inhibition above about 50%;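 further: promastigotes grown with compound for 44 hours at 28 °C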
ROMK primary: modulates human ROMK potassium channel activity; Tet-inducible ROMK, thallium flux fluorescence; actives lie on both sides; B-score at 10 µM; 2% of 130,000 active; AID 1918;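 active means signal ratio slope over the read window, or its plate-corrected B-score, at least 3 SD from the plate mean, either direction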;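 further: B-score of the F/F0 ratio slope over 7 to 12 s after thallium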
Target sequence (P48048 whole entry, looked up): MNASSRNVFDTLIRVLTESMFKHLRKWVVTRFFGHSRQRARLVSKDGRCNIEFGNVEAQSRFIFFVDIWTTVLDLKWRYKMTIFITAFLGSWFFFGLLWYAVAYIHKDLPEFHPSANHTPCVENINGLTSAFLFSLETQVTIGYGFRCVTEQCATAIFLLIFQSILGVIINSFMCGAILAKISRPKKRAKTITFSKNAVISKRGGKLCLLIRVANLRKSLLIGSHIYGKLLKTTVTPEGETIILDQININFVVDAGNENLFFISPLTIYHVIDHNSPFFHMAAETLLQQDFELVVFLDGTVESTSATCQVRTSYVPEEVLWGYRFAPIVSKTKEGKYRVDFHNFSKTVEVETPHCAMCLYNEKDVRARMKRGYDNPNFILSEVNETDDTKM
Cl transport mod: modulators of human KCC2 chloride dependent transport; KCC2 cells, thallium flux FluoZin-2 fluorescence; B-score of Tl+ flux slope (higher = more flux/activation; lower = inhibition) at 10 µM; 2.2% of 190,000 active; AID 1456;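 active means thallium flux slope and its plate-corrected score both differing from the plate sample mean at a set confidence after two filtering rounds, in either direction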;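 further: slope of fluorescence scaled to starting intensity during 10 to 20 s after thallium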
m-calpain inh: blocks pig calpain II enzyme activity; purified calpain II, fluorogenic peptide substrate, 30 min; 0.37% of 220,000 active; AID 1236; inhibition, % at 16 µM;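 active means inhibition above about 50%, limit read from the data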
WT yeast gro inh: growth inhibition of WT yeast, mitochondrial fusion screen; mitochondrial fusion phenotypic screen, WT strain; inhibition, % at 10 µM; 2.1% of 190,000 active; AID 1362; in the data active means inhibition above about 58%; tested in S. cerevisiae
* hit, by the source's call; i = inactive; · = no result shown. Sampled rows, rich in hits. Any-hit rate of the full collection: about 12%.

SMILES	L major viab	ROMK primary	Cl transport mod	m-calpain inh	WT yeast gro inh
Cc1ccc(C(=O)NCCCNc2ccccc2[N+](=O)[O-])cc1	-2	-0.81	-2.4	51*	19
O=C(O)C1CCC(CNCc2ccccc2Cl)CC1 (stereo not drawn)	-11	·	0.039	-12	-27
O=C(NCCc1c[nH]c2ccccc12)C1CCN(c2nnc(N3CCCC3=O)s2)CC1	84*	·	·	2	17
CCOc1ccc(-n2c(=O)c3sccc3n(Cc3ccc(C)cc3)c2=O)cc1	12	-0.16	-0.35	-5	-7
COc1ccc(-n2ncc(Cl)c(Cl)c2=O)cc1	82*	0.0015	-0.41	-2	-7
Cn1c(=O)c(C(=O)COC(=O)c2cc(-c3ccco3)nc3ccccc23)c(N)n(Cc2ccccc2)c1=O	99*	1.8	-0.61	-132	6
Cc1cccc(N(CC(=O)NCCSCc2ccco2)S(=O)(=O)c2ccccc2)c1	61*	·	·	9	13
COc1ccc(/C=C/C(=O)c2ccccc2)c(OC)c1	74*	-0.063	-1	6	22
CCC(C)NCCCOc1ccc(Cl)cc1C(C)(C)C (stereo not drawn)	100*	0.23	0.86	34	27
CCOC(=O)c1ccc(N=C2C(=S)N(c3ccc(C(=O)OCC)cc3)C(=N)N2/N=C/c2ccccc2)cc1	100*	0.39	-0.37	-110	21
O=C(Nc1ccccc1N1CCOCC1)c1cccc(F)c1	4	·	0.36	-18	76*
C=CCNC(=O)C12CCC(C)(C(=O)[C@H]1Br)C2(C)C (stereo partly drawn)	·	-0.42	-0.018	-16	·
COc1cc(C2NC(=O)NC(c3ccccc3)=C2C(C)=O)cc([N+](=O)[O-])c1O (stereo not drawn)	-1	-0.015	-0.33	11	0
COCCN1CCC(CNCc2cn(-c3cc(C)ccc3C)nc2-c2ccccc2)C1 (stereo not drawn)	100*	-1.8	-0.23	-18	9
CCCCCCn1c(CN2CCCCC2CC)nc2c1c(=O)n(C)c(=O)n2C (stereo not drawn)	60*	·	-1.9	5	16
COc1ccc(CNC(=O)CCCn2nc([N+](=O)[O-])cc2C)cc1	-6	-0.0058	0.38	60*	-19
CCn1c(=N)c(C(=O)NC)cc2c(=O)n3cccc(C)c3nc21	·	·	·	-361	·
Cc1cc(C)c(C)c(OCC(=O)N2CCOCC2)c1	1	-0.11	0.011	-45	-14
CCOC(=O)C/C(N)=N/NC(=O)c1ccc(Cl)cc1Cl	2	-0.0066	0.88	9	-4
Cc1ccc(/C(N)=N/OC(=O)c2ccc3c(c2)OCO3)cc1	51*	-0.78	-0.035	18	-5
Cc1ccc(-c2csc3ncnc(N4CCc5ccccc5C4)c23)cc1	16	·	-0.43	12	66*
CCOc1ccccc1N1CN(C2CCCCC2)CNC1=S	·	·	0.95	-16	·
Cc1ccc(OC(=O)c2sc3ncn(C)c(=O)c3c2C)cc1	25	-0.58	-0.16	14	6
O=S(=O)(Nc1ccccc1O)c1cccc2cccnc12	-3	0.1	-0.29	-25	-5
CC(=O)Nc1ccc2nc(C)n(Cc3ccc(Cl)cc3)c(=O)c2c1	78*	·	-0.68	18	16
SMILES	L major viab	ROMK primary	Cl transport mod	m-calpain inh	WT yeast gro inh
C/C(=N\NC(=O)c1cc(Cl)ccc1O)c1ccc(Br)s1	-1	0.49	15*	-12	-6
CC(=O)c1ccc(OCC(=O)c2ccc(-c3ccccc3)cc2)cc1	60*	-0.6	-2.5	16	17
CN(CC(=O)Nc1nc2ccccc2s1)S(=O)(=O)c1ccc(Cl)cc1	88*	0.012	-0.15	-12	7
CC1(C)CC(CCN(Cc2ccccc2)C(=O)c2ccco2)(c2ccccc2)CCO1 (stereo not drawn)	30	·	-0.9	6	63*
CC(=O)N1CCN(Cc2nc3cc(NC(=O)Nc4ccccc4)ccc3n2C)CC1	-5	-0.42	0.46	-22	3
COc1ccc(C2(C)NC(=O)N(Cc3cc(Cl)cc4c3OCOC4)C2=O)cc1OC (stereo not drawn)	7	·	-1.6	-7	-3
Cc1ccc(C(=O)CN(C(=O)c2ccc(Cl)cc2)N2C(=O)CCC2=O)cc1	89*	-0.53	-0.052	19	1
Cc1ccc(C(C)C)c(OCCCN(C)Cc2ccccc2)c1	96*	·	-0.005	6	43
CCCCN1/C(=C/c2ccc3ccccc3[n+]2CC)Sc2ccccc21	100*	·	i	-4	71
Cc1ccc(-c2nn(-c3cc(Cl)ccc3[N+](=O)[O-])c(=O)c3ccccc23)cc1	32	·	0.89	-29	·
Cc1nc(-c2ccc(S(=O)(=O)Nc3cc(S(=O)(=O)N(C)C)ccc3C)s2)cs1	·	·	-0.48	21	·
COc1ccc(S(=O)(=O)Nc2ccc(F)cc2)cc1N(C)S(=O)(=O)c1ccc(Cl)cc1	100*	-0.016	-0.78	-13	17
Cn1c(NCC2CCCO2)nc2c1c(=O)n(Cc1ccccc1)c(=O)n2C (stereo not drawn)	-4	0.26	·	21	-15
CCN(CC(=O)Nc1ccc(N2CCOCC2)cc1)C(=O)c1ccc(C#N)cc1	-5	-0.023	-0.066	-21	12
COc1ccc(Cn2c(O)c(C=Nc3ccc(O)cc3)c3ccccc3c2=O)cc1	94*	0.33	-0.12	-8	64*
COc1cc(OC)c(C(=O)NNC(=S)NC2CCCCC2)cc1OC	51*	-0.1	-0.24	-25	5
O=C(Nc1nc(-c2ccc(S(=O)(=O)N3CCCC3)cc2)cs1)C1COc2ccccc2O1 (stereo not drawn)	84*	0.074	-0.27	-473	25
C/C=C/C(=O)OCC(=O)Nc1ccc(SC(F)F)cc1	-2	0.23	0.22	-24	-14
COc1ccc(C(=O)N2C(=O)c3ccc(N)cc3C2=O)cc1	-3	1.1	0.0038	-113	-13
CN1CCN(CCCC(=O)c2ccc(C3CCCC3)cc2)CC1	97*	-1.7	0.025	12	15
COc1ccc(C2CC(=O)c3cnn(-c4nc(C)cc(C)n4)c3C2)cc1 (stereo not drawn)	78*	-0.014	0.83	20	11
Cn1c(NCc2cccc(Br)c2)nc2ccccc21	61*	·	-0.14	-6	32
CCCOc1ccc(C(=O)NNC(=S)NC(C)=O)cc1	97*	·	3.6	19	14
CCOC(=O)N1CCN(C(=O)CCCn2nc(C)c3sc4ccccc4c3c2=O)CC1	-3	·	-1.5	5	-10
CC(C)CCn1nc(C(=O)Nc2nc3c(s2)CCCC3)c2ccccc2c1=O	65*	0.17	1.5	24	31
COc1ccc(CNC(=O)COC(=O)CCc2nc3ccccc3c(=O)[nH]2)cc1	-7	-0.021	-0.55	0	-11
